Records with an inconclusive call do not appear. A call without a number means that no potency is given here. Active and inactive are the calls of the source. Calls come from the whole dose curve; as a rule, active = well fitted inhibition curve with a large enough effect; inconclusive = small, poorly fitted or top-dose-only effect; inactive = flat fitted curve, though single readings scatter.
Test system: CP203
Experiment: qHTS profiling for inhibitors of Plasmodium falciparum proliferation (AID 504749); note: nearly all actives have a fitted effect of over 60% in size
Settings: P. falciparum in erythrocytes, SYBR Green DNA, 72 h; series mostly up to 28.7 µM
Description: NIH National Institute of Allergy and Infectious Diseases [NIAID] NIH Chemical Genomics Center [NCGC] MLPCN Grant: None Assay Provider: Xinzhuan Su, NIAID NCGC Assay Overview: Plasmodium falciparum is a virulent malarial parasite that kills 1-2 million people worldwide each year. Transmitted by mosquitoes, the sporozoite form of the parasite enters the blood stream to infect hepatocytes, where they become merozoites that infect red blood cells (erythrocytes). Within erythrocytes, merozoites begin a […] cycle of growth and division, after which the parasite is released to infect new red blood cells. Gametocytes, which form within erythrocytes as well, circulate in the bloodstream and are ingested by the mosquito, thereby completing the life cycle. To profile malarial isolates for differential chemical responses and to identify inhibitors of malarial growth, an assay that measures P. falciparum growth and replication within erythrocytes was employed. This assay uses a DNA binding fluorescent dye (SYBR Green) to detect parasite DNA following cell lysis. Because mature erythrocytes lack DNA, only Plasmodium-derived DNA is detected.
NCGC Assay Protocol Summary: The SYBR Green viability assay was adapted from a method described previously (Plouffe et al., 2008). For screening 3 ul culture medium was dispensed into 1536 well black clear bottom plates (Aurora Biotechnologies) using a Multidrop Combi (Thermo Fisher Scientific Inc.), 23 nL compounds in DMSO were added by a pin tool (Kalypsys), and 5 ul of erythrocytes infected with P. falciparum (0.3% parasitemia, 2.5% hematocrit final concentration) were added. The plates were incubated at 37 C in a humidified incubator in 5% CO2 for 72 h, and 2 ul lysis buffer (20 mM Tris HCl, 10 mM EDTA, 0.16% saponin, 1.6% triton X, 10X SYBR Green I supplied as 10,000X […] by Invitrogen) was added to each well. The plates were mixed for 25 sec with gentle shaking and incubated overnight at room temperature in the dark. The following morning, fluorescence intensity at 485(14) nm excitation and 535(25) nm emission wavelengths was measured on an EnVision (Perkin Elmer) plate reader. Plate reads were normalized relative to the control inhibitor (0.29 uM artemisinin) and vehicle (DMSO) wells present on each plate and then corrected by an algorithm using vehicle-only control plates at the beginning and end of the compound plate stack.
Potency is the fitted concentration of half-maximal effect.

Row | Structure (SMILES) | Potency
1 | C[C@]12CCC(=O)C=C1CC[C@H]1[C@@H]3CC[C@](O)(C(=O)CO)[C@@]3(C)C[C@H](O)[C@@]12F | inactive
2 | CCOc1ccc(Cc2nccc3cc(OCC)c(OCC)cc23)cc1OCC | inactive
3 | NC(CO)(CO)CO | inactive
4 | Cc1c(C)n(Cc2ccccc2)c2ccc(C(=O)OCCN(C)C)cc12 | inactive
5 | CCN(CC)C(=O)N1CCN(C)CC1 | inactive
6 | Cc1ncc(CSSCc2cnc(C)c(O)c2CO)c(CO)c1O | inactive
7 | CC/C(=C(/CC)c1ccc(O)cc1)c1ccc(O)cc1 | inactive
8 | CCCCCC=CCC=CCCCCCCCC(=O)OCC | inactive
9 | COc1c2occc2c(OC)c2c(=O)cc(C)oc12 | inactive
10 | Cc1c(N(C)CS(=O)(=O)O)c(=O)n(-c2ccccc2)n1C | inactive
11 | Oc1c(I)cc(Cl)c2cccnc12 | inactive
12 | C[N+]1(CCCCC[N+]2(C)CCCC2)CCCC1 | inactive
13 | CCOc1ccc(NC(=O)CC(C)O)cc1 (stereo not given) | inactive
14 | O=C(O)CNC(=O)c1ccccc1 | inactive
15 | C[C@H]1C[C@H]2[C@@H]3CCC4=CC(=O)C=C[C@]4(C)[C@@]3(Cl)[C@@H](O)C[C@]2(C)[C@@]1(O)C(=O)CO | inactive
16 | Cc1c(C(C)C)c(=O)n(-c2ccccc2)n1C | inactive
17 | Nc1ccc(C(=O)O)cc1 | inactive
18 | c1ccc(OCc2ccc(CCCN3CCOCC3)cc2)cc1 | inactive
19 | COc1cc2c(cc1OC)C(=O)C(CC1CCN(Cc3ccccc3)CC1)C2 (stereo not given) | inactive
20 | CCCCCCCCCCCCCCCC[N+](C)(C)CCN(Cc1ccc(OC)cc1)c1ncccn1 | inactive

Row | Structure (SMILES) | Potency
21 | O=C(O)c1cc2cc(Cc3cccnc3)ccc2o1 | inactive
22 | Nc1ccc(/C=C/c2ccc(N)cc2S(=O)(=O)O)c(S(=O)(=O)O)c1 | inactive
23 | O=C(O)CCCCC(=O)O | inactive
24 | NCCc1ccn[nH]1 | inactive
25 | COC(=O)[C@@H]1CC2=CC(=O)CC[C@]2(C)[C@@]23O[C@@H]2C[C@@]2(C)[C@@H](CC[C@@]24CCC(=O)O4)[C@H]13 | inactive
26 | Cc1c(C)n(CCN(C)C)c2ccc(C(=O)OCCN(C)C)cc12 | inactive
27 | C[C@H](O)C(=O)Nc1c(I)c(C(=O)NC(CO)CO)c(I)c(C(=O)NC(CO)CO)c1I | inactive
28 | Cc1cc(O)c(C(C)C)cc1Cl | inactive
29 | Oc1ccc(Cl)c2cccnc12 | inactive
30 | N[C@H](CO)C(=O)O | inactive
31 | CC(=O)OCC(=O)NCCCOc1cccc(CN2CCCCC2)c1 | inactive
32 | Cc1ccc(C(=O)C(C)CN2CCCCC2)cc1 (stereo not given) | inactive
33 | O=S1(=O)c2cccc3cccc(c23)N1CCCN1CCN(c2ccc(F)cc2)CC1 | inactive
34 | CC(O)(P(=O)(O)O)P(=O)(O)O | inactive
35 | CC(C)(C)CC(C)(C)c1ccc(O)c(Cc2ccc(Cl)cc2Cl)c1 | 1.69 µM (active)
36 | c1ccc(-c2ccc(C(c3ccccc3)n3ccnc3)cc2)cc1 (stereo not given) | 15.1 µM (active)
37 | CC(C)COC(=O)OCN1C(=O)CN(CCN2CC(=O)N(COC(=O)OCC(C)C)C(=O)C2)CC1=O | inactive
38 | Cc1cc(N)c2cc(NC(=O)Nc3ccc4nc(C)cc(N)c4c3)ccc2n1 | 5.36 µM (active)
39 | CC(C)NC[C@@H](O)COc1cccc2ccccc12 | 10.7 µM (active)
40 | Cc1c(F)c(N2CCNC(C)C2)cc2c1c(=O)c(C(=O)O)cn2C1CC1 (stereo not given) | inactive

— PubChem BioAssay (NCATS)
